tim10-1 inh = growth inhibitors of tim10-1 mutant yeast; S. cerevisiae tim10-1 ts strain growth, BacTiter-Glo, 24 h; inhibition, % at 20 µM; hit rate 2.2% among 330,000; AID 463190;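 active means inhibition of at least 40%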;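 further: mutant grown at 25 °C; 0% = DMSO wells with yeast and 100% = wells holding no yeast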
PfHsp90 set2 = reduces growth (ATP signal) of yeast expressing P. falciparum Hsp90 | S. cerevisiae expressing PfHsp90, BacTiter-Glo ATP, 48 h; yeast lacking PDR1 and PDR3 efflux regulators | inhibition, % at 9.4 µM | hit rate 0.32% among 310,000 | AID 504621;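 active means every replicate shows inhibition above about 80%, whatever the replicate mean, limit read from the data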;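 further: 0% = DMSO neutral controls and 100% = 20 µM radicicol positive controls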
tim23-1 inh = inhibits growth of tim23-1 mutant yeast. S. cerevisiae tim23-1 growth, BacTiter-Glo luminescence, 24 h. inhibition, % at 20 µM. hit rate 1.3% among 330,000. AID 463212;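 active means growth inhibition of the mutant yeast at or above 50%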;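 further: temperature-sensitive mutant grown at 25 °C; plate controls were DMSO-treated mutant yeast for no effect and medium wells lacking yeast for full effect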
NALP3 yeast inh = blocks the NALP3 inflammasome reconstituted in yeast. inhibition, % at 10 µM. hit rate 0.39% among 330,000. Yeast reconstituted NLRP3/ASC/caspase-1, beta-gal luminescence, 24 h;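 active means inhibition of 50% or more; inactive means inhibition below 50%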;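 further: plate controls were induced DMSO wells for no effect and uninduced yeast grown without galactose for full effect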
TIM10 inh = growth inhibitors of TIM10 yeast strain; hit rate 1.4% among 330,000; inhibition, % at 10 µM; S. cerevisiae TIM10 strain growth, BacTiter-Glo luminescence, 24 h;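 active means inhibition of 40% or more at the single tested concentration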;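 further: wild-type TIM10 isogenic control strain grown at permissive 25 °C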
NALP1 inh = inhibitors of NALP1 inflammasome in yeast; S. cerevisiae NALP1/ASC/caspase-1 growth, X-gal OD620, 72 h; hit rate 0.61% among 280,000; inhibition, % at 10 µM; in the data active means inhibition mostly above about 24%, no sharp cut-off; inactive means mostly below about 32%
TIM10 conf = TIM10 yeast growth inhibition, confirmed | shares compounds with TIM10 inh | S. cerevisiae tim10 strain growth, BacTiter-Glo luminescence, 24 h | inhibition, % at 10 µM | hit rate 63% among 4,600 | AID 463215;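 active means inhibition of yeast growth at or above a set limit in either of two replicates at 10 µM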;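 further: this counterscreen used the strain with wild-type TIM10; 0% = yeast with DMSO and 100% = medium wells lacking yeast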
The depositor's hits bear a star; / = no result given. Hits are enriched below; roughly 4.1% of the tested compounds scored in any of these assays.

SMILES	tim10-1 inh	PfHsp90 set2	tim23-1 inh	NALP3 yeast inh	TIM10 inh	NALP1 inh	TIM10 conf
COc1cc(/C=C(/C(=O)c2cccs2)c2nc3ccccc3[nH]2)ccc1O	38.1	15.8	24.6	-7.8	43.2*	-5.3	33.6*
CCN(CC)C(=S)NC(=O)c1ccc(Cl)cc1Cl	20.5	1.5	37.9	14.7	1.6	3.9	/
CC(C)NC(=S)NC(c1ccccc1)(c1ccccc1)c1ccccc1	33.7	-6.4	43.7	-30.1	45.3*	-10.4	48.5*
CC(C)Oc1ccc(CSc2nnc3n(C)c(=O)c4c5c(sc4n23)CCCC5)cc1	35.2	-3.9	-6.2	2.4	13.6	/	/
Cc1cc(C)n2nc(-c3cccc(Br)c3)cc2n1	27.9	-1.8	32.2	49.4	3.2	23.8	/
Cc1nn(-c2ccccc2)c(N)c1N=Nc1ccc(Cl)cc1	34.2	23.9	11.7	20.2	44.1*	37.2	31.7*
O=[N+]([O-])c1ccc(Sc2n[nH]c(-c3ccccc3)n2)nc1	21.7	-40.9	23.8	18.2	44.9*	19.7	12.3
CCN(CC)CCNCc1cc(Cl)c(OCC(=O)Nc2ccccc2)c(OC)c1	-9.4	34.0	-1.4	4.8	-14.6	14.6	/
S=c1nc(SCc2ccccc2)[nH]c2ccccc12	36.0	-3.2	12.0	18.9	49.4*	0.3	39.5*
COc1cc2c(cc1OC)C(c1cccc(Br)c1)CC(=O)N2 (stereo not given)	-2.4	6.8	10.8	5.2	1.0	4.7	/
C=C(C)COc1ccc(-c2[nH]ncc2-c2ccc(Br)cc2)c(O)c1	-7.3	5.7	26.7	1.5	49.2*	18.6	-17.9
NS(=O)(=O)c1ccc(CCNC(=O)C2CCN(C(=O)Nc3ccccc3)CC2)cc1	-12.8	-6.1	-8.2	12.1	0.1	/	/
O=C1C(c2ccnc3ccccc23)=C(O)c2ccccc21	13.4	24.0	23.4	10.4	54.9*	-0.8	38.1*
O=C1c2ccccc2C(=O)N1CC1CCCO1 (stereo not given)	-17.8	-5.2	-6.5	14.8	-2.6	33.9	/
COCCOC(=O)C1=C(C)NC(=O)NC1c1cccc2ccccc12 (stereo not given)	1.7	-0.1	3.5	-9.4	50.7*	2.4	-7.5
Cc1ccc(C)c(S(=O)(=O)NC(C)C(=O)NCc2ccccn2)c1 (stereo not given)	-18.7	-0.3	-0.3	10.5	-4.2	-7.0	/
COC(=O)c1cc(S(=O)(=O)Nc2cccc(C)c2C)cn1C	1.5	6.8	2.5	-4.5	84.2*	17.5	3.5
O=C(CCC(=O)NNC(=O)Nc1cccc(Cl)c1)NCc1ccccc1	6.1	-24.8	2.9	-0.1	-14.9	-20.4	/
CC(=O)C[C@@H](O)CC(=O)[C@H]1OC(=O)[C@H](C)CCCCc2ccccc21	11.7	-11.7	9.4	2.7	10.7	/	/
CC(C)(C)c1ccc(OCC(=O)NNC(=S)NC(=O)c2ccccc2[N+](=O)[O-])c(Br)c1	36.2	-15.8	44.6	26.2	48.7*	-2.7	43.8*
COc1ccc(OC)c(NC(=S)NCc2ccccc2OC)c1	22.9	-2.8	26.9	16.5	14.5	10.9	/
O=C(CSc1nnc2ncccn12)Nc1cccc2ccccc12	-4.2	-1.8	3.9	11.9	-9.4	4.0	/
CN(C)c1ccc(N=Nc2ccccc2C(=O)OCC(=O)N2CCCCCC2)cc1	33.5	7.0	29.2	33.4	40.3*	34.0	-21.2
COc1ccc(-c2ccc(SCC(=O)c3cccs3)nn2)cc1	20.3	/	12.5	-75.3	42.7*	4.6	28.6
CCCCN(CCCC)C(=S)NC(=O)c1ccccc1Cl	38.9	2.0	43.8	28.7	47.7*	22.3	-16.5
Cc1cc(S(=O)(=O)N2CCCC2)ccc1OCC(=O)N1CCCCC1	15.2	8.7	15.1	10.7	10.7	16.3	/
COc1ccc(OC)c(NC(=S)NCCC(c2ccccc2)c2ccccc2)c1	30.0	-39.4	10.7	11.1	46.0*	/	14.1
CCCN(Cc1ccccc1)C(=S)NC(=O)c1ccccc1[N+](=O)[O-]	32.5	-45.6	43.8	32.5	43.9*	16.6	40.3*
CCN(CC)S(=O)(=O)c1ccc(N2CCOCC2)c(NC(=O)COc2ccccc2C)c1	15.1	-16.0	33.3	9.8	11.6	/	/
O=C(Nc1nccc(-c2cccs2)n1)c1ccccc1Cl	16.4	-12.8	4.1	-3.6	6.5	1.2	/

Screening data deposited in PubChem BioAssay by several laboratories.
